Screens: PubChem, several laboratories
PTK2B oligo ant – antagonists of human Pyk2 oligomerization; Q14289; Q293 cells, Pyk2 FERM NanoBiT luminescence; active compounds read low; z-score (the deposit names both 25 µM and 10 µM); 99,000 tested, 0.83% active; AID 1347419;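 active = Z-score of -3 or lower, scaled per plate to the spread of control and sample wells; inactive = z-score above -3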;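 also: negative z-score means lost luminescence so less FERM oligomerization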
Cav32 inh – blocks human Cav3.2 T-type calcium channel. B-score at 10 µM. 100,000 tested, 4% active. O95180. Cav3.2-expressing cells, Fluo-4 calcium fluorescence FDSS; active compounds read low;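 active = single-dose well whose peak fluorescence ratio is a statistical outlier from its plate by either plate-standardised score or position-corrected B-score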
Plk1 PBD FP – blocks phosphopeptide binding to human Plk1 polo box domain; 97,000 tested, 0.13% active; inhibition, %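 (tested at about 20 µM)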; AID 693; Plk1 PBD phosphopeptide binding, fluorescence polarization; in the data active = inhibition above about 34%, passing the limit was not always enough
SDO1 yeast rescue – sdo1-depleted yeast growth rescue. S. cerevisiae sdo1-depleted JHY4D growth rescue, OD600 30 h; active compounds read high; pdr5 snq2 efflux-pump mutant strain. 140,000 tested, 0.21% active. z-score at 10 µM. AID 817;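 active = z-score above 3 at both the 24 hr and the 30 hr optical density reads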;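 also: z-score against mean and SD of all compound wells on the same plate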
PLK1 kinase inh – blocks human PLK1 kinase activity | P53350 | recombinant PLK1 kinase, TR-FRET peptide phosphorylation | inhibition, % at 10 µM | 97,000 tested, 0.53% active;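 active = inhibition of 50% or more in the single-concentration screen; inactive = inhibition below 50%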;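 also: 0% = DMSO max control and 100% = H-89 dihydrochloride min control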
DAT uptake mod – modulates human dopamine transporter uptake under cocaine; Q01959; LLC-PK1 hDAT cells, [14C]-dopamine uptake with cocaine IC80; actives deviate in either direction; B-score at 10 µM; 110,000 tested, 1.3% active; AID 449768;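 active = Z score or B-score, a plate-position-corrected score, falls beyond the plate's 99.7% confidence bounds, in either direction; inactive = both scores lie inside the 99.7% bounds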;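 also: scored against the spread of the other compound wells on the same plate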
Target sequence (Q01959 whole entry, looked up): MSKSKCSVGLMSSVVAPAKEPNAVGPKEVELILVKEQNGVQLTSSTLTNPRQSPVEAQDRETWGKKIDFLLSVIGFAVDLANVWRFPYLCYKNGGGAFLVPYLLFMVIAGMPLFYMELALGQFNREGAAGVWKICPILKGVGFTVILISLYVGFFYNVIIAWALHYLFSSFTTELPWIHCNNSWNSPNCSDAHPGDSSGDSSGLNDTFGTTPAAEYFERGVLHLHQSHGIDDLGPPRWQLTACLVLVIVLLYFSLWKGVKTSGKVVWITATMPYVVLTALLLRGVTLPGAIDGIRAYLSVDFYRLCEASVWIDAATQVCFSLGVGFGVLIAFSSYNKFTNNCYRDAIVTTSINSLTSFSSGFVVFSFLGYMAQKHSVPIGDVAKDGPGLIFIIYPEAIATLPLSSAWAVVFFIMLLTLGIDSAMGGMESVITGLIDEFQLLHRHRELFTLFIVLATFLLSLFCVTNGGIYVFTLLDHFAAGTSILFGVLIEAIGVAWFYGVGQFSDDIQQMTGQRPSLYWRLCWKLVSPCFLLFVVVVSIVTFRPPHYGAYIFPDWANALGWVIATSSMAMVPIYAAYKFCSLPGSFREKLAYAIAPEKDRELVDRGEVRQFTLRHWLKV
* marks the source's active call; other numbers are inactive results. Compounds with a hit are over-represented: about 4.7% of the library has one in this group of screens.

What do the screens show for `O=C(N/N=C\c1cccc(Cl)c1)c1ccc(Cn2cc(Br)c([N+](=O)[O-])n2)o1`?
SDO1 yeast rescue: -0.54

How did CCCCNC(=O)NC1(C(F)(F)F)Oc2ccccc2O1 do in these assays?
PTK2B oligo ant: 0.3; Cav32 inh: 0.00096; Plk1 PBD FP: 16; SDO1 yeast rescue: 1.1; PLK1 kinase inh: -13; DAT uptake mod: -1.9*

Results for CCCCC(=O)NC(=S)Nc1c(C)cc(Br)cc1C ?
SDO1 yeast rescue: -1.1

How did Cc1ccc(C(=O)NCCSc2ccccc2)cc1S(=O)(=O)Nc1ccccc1 do in these assays?
PTK2B oligo ant: -1.6; Cav32 inh: -5.8*; Plk1 PBD FP: 18; SDO1 yeast rescue: -0.26; PLK1 kinase inh: -6; DAT uptake mod: 1.3

What do the screens show for `COc1ccc(C(=O)c2coc3ccc(O)c(CN4CCOCC4)c23)cc1`?
Cav32 inh: -1.7; Plk1 PBD FP: 6; SDO1 yeast rescue: 1.2; PLK1 kinase inh: -10; DAT uptake mod: 3.5*

Results for CC[C@@]1(O)C(=O)OCc2c1cc1n(c2=O)Cc2cc3c(CN(C)C)c(O)ccc3nc2-1 ?
Cav32 inh: -6.3*; DAT uptake mod: 0.81

How did CC1(C)C(=O)Nc2ccccc2N1C(=O)COC(=O)c1ccc(Cl)c(S(=O)(=O)NCc2ccccc2)c1 do in these assays?
PTK2B oligo ant: -2.4; Cav32 inh: -3.7*; Plk1 PBD FP: 11; SDO1 yeast rescue: -0.05; PLK1 kinase inh: -32; DAT uptake mod: 0.25

Results for O=C(C(=O)N1CCCc2ccccc21)N1CCCc2ccccc21 ?
SDO1 yeast rescue: -0.09

How did Cc1cc(C)cc(N(CC(=O)NC2CCCCC2)C(=O)CCC(=O)Nc2cc(C)ccn2)c1 do in these assays?
PTK2B oligo ant: 1.7

Results for CCOC(=O)[C@@H]1[C@H]2COc3ccccc3[C@@H]2N2C(=O)N(c3ccc(C(F)(F)F)cc3)C(=O)[C@]12C ?
Cav32 inh: -2.4; DAT uptake mod: 0.38

How did CN1CCN(c2nc(-c3ccncc3)nc3ccccc23)CC1 do in these assays?
PTK2B oligo ant: 0.31; Cav32 inh: 1.2; Plk1 PBD FP: 17; SDO1 yeast rescue: 0.51; PLK1 kinase inh: 53*; DAT uptake mod: 0.84

How did CCC(C)(C(=O)Nc1ccc2c(c1)OCCO2)N(C(C)=O)c1ccc(C(N)=O)cc1 (stereo not given) do in these assays?
PTK2B oligo ant: -0.02; Cav32 inh: -0.88; Plk1 PBD FP: 11; SDO1 yeast rescue: 1.6; PLK1 kinase inh: -18; DAT uptake mod: -2.8*

Results for CC(C)(C)NC(=O)NC(=O)CSc1nnc(COc2ccccc2Cl)o1 ?
PTK2B oligo ant: 0.97; Cav32 inh: -6*; Plk1 PBD FP: 9; SDO1 yeast rescue: -0.67; PLK1 kinase inh: -11; DAT uptake mod: 1.3

How did O=C(CSc1nnc(Cc2cccs2)n1-c1ccc(Cl)cc1)NCc1ccc2c(c1)OCO2 do in these assays?
PTK2B oligo ant: -0.59; Cav32 inh: -8.5*; Plk1 PBD FP: -3; SDO1 yeast rescue: -0.57; PLK1 kinase inh: -11; DAT uptake mod: 1.8

How did COc1cc(-c2c(C#N)c(N)nc(SCc3ccncc3)c2C#N)cc(OC)c1OC do in these assays?
PTK2B oligo ant: -4.1*; Cav32 inh: -0.0026; Plk1 PBD FP: -12; SDO1 yeast rescue: -1.6; PLK1 kinase inh: 2; DAT uptake mod: 0.64

How did COc1ccc(Cl)cc1NC(=O)CC(C)c1ccccc1 (stereo not given) do in these assays?
PTK2B oligo ant: -0.36; Cav32 inh: -7.6*; Plk1 PBD FP: -5; SDO1 yeast rescue: -1.8; PLK1 kinase inh: 3; DAT uptake mod: 0.71

What do the screens show for `Cc1cc(C)c2cc(CN(Cc3ccc4c(c3)OCO4)Cc3nnnn3Cc3ccco3)c(=O)[nH]c2c1`?
PTK2B oligo ant: -0.07; Cav32 inh: -0.98; Plk1 PBD FP: -17; SDO1 yeast rescue: -0.51; PLK1 kinase inh: -8; DAT uptake mod: 3*

What do the screens show for `CC(=O)c1ccc(N(C(=O)Cn2nnc(-c3ccccc3)n2)C(C(=O)NC2CCCCC2)c2ccccn2)cc1` (stereo not given)?
SDO1 yeast rescue: -0.97

How did COc1ccc(-c2[nH]c(-c3ccc(C(=O)O)cc3)nc2-c2ccccc2)cc1 do in these assays?
PTK2B oligo ant: -1.4; Cav32 inh: 1.4; Plk1 PBD FP: 8; SDO1 yeast rescue: 1.4; PLK1 kinase inh: -22; DAT uptake mod: -2.4*

How did C=CCNc1nc(-c2ccccc2)c(C(=O)OCC)cc1C#N do in these assays?
PTK2B oligo ant: -1; Cav32 inh: -4.4*; Plk1 PBD FP: 4; SDO1 yeast rescue: -0.81; PLK1 kinase inh: -13; DAT uptake mod: -0.04

What do the screens show for `CC(Oc1ccc(Cl)cc1)C(=O)N/N=C/c1ccsc1` (stereo not given)?
SDO1 yeast rescue: 0.33

What do the screens show for `O=C(Cn1nc(C(F)(F)F)c2c1CCC2)NCc1ccc(Cl)cc1`?
PTK2B oligo ant: -0.74; Cav32 inh: -4.5*; Plk1 PBD FP: -15; SDO1 yeast rescue: -0.78; PLK1 kinase inh: -11; DAT uptake mod: -0.13

What do the screens show for `COc1ccc(OC)c(NC(=O)c2ccccc2OC(C)=O)c1`?
Cav32 inh: -0.84; DAT uptake mod: -0.56

Results for COc1ccc(/C=C/C(=O)NC(=S)NNC(=O)c2c(-c3ccccc3)noc2C)cc1 ?
SDO1 yeast rescue: -1.2

How did Cn1c(=O)c2c(ncn2Cc2ccccc2)n(C)c1=O do in these assays?
Plk1 PBD FP: -10; SDO1 yeast rescue: 0.27; PLK1 kinase inh: 0; DAT uptake mod: -0.65

Results for O=C(NCC1CCCO1)C(c1ccc(F)cc1)N(Cc1ccc(F)cc1)C(=O)Cn1nnc(-c2cccs2)n1 (stereo not given) ?
PTK2B oligo ant: -0.18; Cav32 inh: -1.6; Plk1 PBD FP: 9; SDO1 yeast rescue: -1.2; PLK1 kinase inh: -8; DAT uptake mod: 0.037

Results for O=C1CC(NCCC2=CCCCC2)C(=O)N1c1cccc(Cl)c1Cl (stereo not given) ?
Cav32 inh: -3.4*; Plk1 PBD FP: -37; SDO1 yeast rescue: 0.05; PLK1 kinase inh: -3; DAT uptake mod: 3.5*

How did C=CCNC(=O)NC(=O)COC(=O)c1cccnc1SC do in these assays?
PTK2B oligo ant: 1.2; Cav32 inh: 0.49; Plk1 PBD FP: 6; SDO1 yeast rescue: 0.1; PLK1 kinase inh: -3; DAT uptake mod: 1.3

What do the screens show for `C=CCc1ccc(OCCOCCOc2cccc3cccnc23)c(OC)c1`?
SDO1 yeast rescue: -1.6

Results for COc1cc(NC(=O)Cn2c(=O)n(-c3cccc(C)c3)c(=O)c3c(C)c(C)sc32)cc(OC)c1 ?
SDO1 yeast rescue: 0.71

How did C=CCNC(=O)C1CC(=O)N(c2ccc(C)cc2)C1 (stereo not given) do in these assays?
Cav32 inh: 0.18; Plk1 PBD FP: -18; SDO1 yeast rescue: 1.7; PLK1 kinase inh: 59*; DAT uptake mod: -0.055

Results for CCOc1ccc(C(=O)NCC(c2cccs2)N(C)C)cc1 (stereo not given) ?
SDO1 yeast rescue: -0.47

Results for CN(C(=O)CCN1C(=O)C(C)(C)Nc2ccccc21)c1ccccc1 ?
PTK2B oligo ant: 0.19; Cav32 inh: 0.051; Plk1 PBD FP: -4; SDO1 yeast rescue: 0.78; PLK1 kinase inh: 3; DAT uptake mod: -0.0058

What do the screens show for `O=[N+]([O-])c1ccc(C(=Nc2cccc3ccccc23)N2CCOCC2)cc1`?
PTK2B oligo ant: -3.5*; Plk1 PBD FP: 4; SDO1 yeast rescue: -0.36; PLK1 kinase inh: -9; DAT uptake mod: -1.6
